# High-throughput results deposited in PubChem BioAssay by National Center for Advancing Translational Sciences (NCATS).
# ELG1 repair inh: ELG1-dependent DNA repair inhibition; 2.3% of 330,000 active; HEK293T ELG1-luciferase reporter, luminescence, 16 h; DNA damage induced by 5-fluorouridine; AID 504467; Potency, µM (titrated, usually from 46.1 µM), for the others: at the highest dose activity change, negative = inhibition, actives largely listed as inhibitors; also: potency is read from the fitted curve at half-maximal effect; nearly all actives have a fitted effect of over 55% in size
#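 Overnight (16 hr) co-exposure of 2,000 cells/well to 5-fluorouridine and compound at 37 °C preceded detection. Luciferase was quantified via ONE-Glo luminescence; loss of signal denotes inhibition.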
# IL-1B inflam inh: inhibitors of inflammasome signaling (IL-1 beta secretion) | AID 743279 | THP-1 LPS/ATP IL-1B secretion, AlphaLISA, 16 h; active compounds read low | 4.7% of 360,000 active | activity change, % at 57.5 µM; in the data active = activity change below about -50%; inconclusive = mostly about -30% to -49%
#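 THP-1 cells pretreated 1 hr with compounds (up to 57.5 uM final), then stimulated with LPS (250 ng/mL final) plus ATP (1.25 mM final); secreted IL-1B measured by AlphaLISA after 16 hr, decreased signal indicating inhibition.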
# DT40 TDP1 CPT: growth inhibition of DT40 Tdp1-/-;hTDP1 cells with camptothecin (screen for TDP1 inhibitors); chicken DT40 Tdp1-/-;hTDP1 cells + 20 nM CPT, ATP luminescence, 48 h; Potency, µM (series often up to 46.2 µM), inactives show at the top dose activity change, negative = growth inhibition, actives largely listed as inhibitors; 12% of 420,000 active; AID 686979; also: potency is read from the fitted curve at half-maximal effect; nearly all actives have a fitted effect of over 55% in size
#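 Chicken DT40 Tdp1-/- cells complemented with human TDP1, 400 cells/well, exposed to compounds plus 20 nM camptothecin for at least 48 h at 37 C; viability read as ATP content by CellTiter-Glo luminescence.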
# Giardia kill: kills Giardia lamblia; Giardia lamblia trophozoite viability; activity change, % at 7.66 µM, hits read low; 0.15% of 340,000 active; in the data active = activity change below about -80%; inconclusive = between about -30% and that limit;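 also: parasites exposed to compound for two days anaerobically before the ATP read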
#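 Trophozoite viability was measured as ATP-dependent luminescence, read 15-30 min after reagent addition. Before that, parasites at 100 cells/well were exposed to compounds for 48 h, anaerobically, at 37 deg C.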
# TDP1 inh: inhibitors of human tyrosyl-DNA phosphodiesterase TDP1. Q9NUW8. recombinant TDP1, AlphaScreen DNA substrate cleavage. Potency, µM (series often up to 130 µM), inactives show at the highest dose activity change, negative = inhibition, hits mostly inhibitors. 0.28% of 350,000 active; also: potency is read from the fitted curve at half-maximal effect; nearly all actives have a fitted effect of over 40% in size
# Target sequence (Q9NUW8 whole entry, looked up): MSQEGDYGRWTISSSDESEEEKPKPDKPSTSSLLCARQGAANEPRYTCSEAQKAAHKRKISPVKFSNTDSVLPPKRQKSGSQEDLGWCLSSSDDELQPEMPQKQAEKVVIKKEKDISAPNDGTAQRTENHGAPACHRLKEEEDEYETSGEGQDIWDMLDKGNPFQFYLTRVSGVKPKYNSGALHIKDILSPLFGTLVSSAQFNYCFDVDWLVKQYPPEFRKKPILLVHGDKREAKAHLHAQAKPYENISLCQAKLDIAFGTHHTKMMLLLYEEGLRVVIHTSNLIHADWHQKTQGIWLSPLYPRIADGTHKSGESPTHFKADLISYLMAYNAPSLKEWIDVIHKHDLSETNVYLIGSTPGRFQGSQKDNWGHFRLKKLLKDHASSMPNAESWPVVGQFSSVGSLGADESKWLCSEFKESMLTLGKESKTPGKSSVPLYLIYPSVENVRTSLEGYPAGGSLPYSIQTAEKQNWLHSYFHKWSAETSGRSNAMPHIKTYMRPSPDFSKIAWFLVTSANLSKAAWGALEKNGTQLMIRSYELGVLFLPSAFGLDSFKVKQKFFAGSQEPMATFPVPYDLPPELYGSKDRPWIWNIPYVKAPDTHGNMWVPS
#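 Steps: enzyme plus compound, 15 min RT; add biotin/phosphotyrosine-FITC oligonucleotide (15 nM final), react 5 min; add donor/acceptor beads (10 ug/ml final), 10 min; read AlphaScreen. Tdp1 at 1 nM final.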
# DT40 TDP1 no CPT: qHTS for Inhibitors of human tyrosyl-DNA phosphodiesterase 1 (TDP1): qHTS in cells in absence of CPT; DT40 Tdp1-/- hTDP1 cells, no CPT, ATP luminescence, 48 h; Potency, µM (titrated, usually from 46.2 µM), for the others: top-dose activity change, negative = growth inhibition, hits mostly inhibitors; 15% of 420,000 active; also: potency is read from the fitted curve at half-maximal effect; nearly all actives have a fitted effect of over 55% in size
#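 Stably hTDP1-transfected Tdp1-null chicken DT40 cells were treated with library compounds minus camptothecin and grown for at least 48 hr at 37 °C, after which cellular ATP was quantified by luminescence.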
# Numbers without * were called inactive; ? = inconclusive; nt = no result given; [ ] = remark or other dose. Shown are actives, neighbours in structure and some others; about 19% of the full set was active somewhere. Unless noted, calls follow the shape of the dose curve; as a rule, active = well fitted curve in the direction sought with a large enough effect; inconclusive = small, poorly fitted or top-dose-only effect, or another doubt; inactive = no such curve, though single readings can be large; an effect the other way counts as inactive or inconclusive. % is scaled to controls: 0 for no effect and ±100 for the full control effect.
SMILES,ELG1 repair inh,IL-1B inflam inh,DT40 TDP1 CPT,Giardia kill,TDP1 inh,DT40 TDP1 no CPT
CC(=O)N1CCSc2ccc(S(=O)(=O)Nc3ccc(C)cc3)cc21,-2%,16,?,-16,5%,-16%
CN(C)c1ccc(N=NS(=O)(=O)O)cc1,nt,nt,22µM*,nt,14%,24µM*
CCc1nn(CC(=O)NCCc2ccc(OC)cc2OC)c(=O)c2cc3sccc3n12,nt,nt,-5%,nt,-3%,-18%
CCCC(C(=O)NC(C)(C)C)N(Cc1ccc(F)cc1)C(=O)c1snc(C(N)=O)c1N (centres undefined),4%,9,-15%,8,nt,?
Cc1ccc(-n2nc(-c3ccc(OC(F)(F)F)cc3)cc2N)cc1C,26%,-6,6%,8,6%,-6%
CC(C)N(C(=O)c1ccccc1-c1ccccc1)C(C)C,-18%,-14,?,-9,3%,18µM*
NC(=O)c1nc(-c2cccs2)nc2c1[nH]c(=O)n2-c1ccc(F)cc1,10%,24,-9%,-2,-3%,?
CCCCn1nc(C(=O)Nc2ccc(-n3cnnn3)cc2)c2ccccc2c1=O,7.3µM*,-21,?,26,0%,-19%
CCCCNc1nc2c(c(=O)n(Cc3ccc(Cl)c(Cl)c3)c(=O)n2C)n1C,nt,nt,?,nt,nt,29µM*
Cn1c(=O)c2c(nc(N3CCN(Cc4ccccc4)CC3)n2CC(=O)c2ccccc2)n(C)c1=O,nt,12,-21%,-10,nt,0%
COC(=O)[C@@]1(Cc2ccc(OC)cc2)[C@@H]2C(=CC(=O)[C@H]2CC(=O)C(=O)N2CCCC2)CN1C(=O)c1ccccc1,15µM*,-76*,?,-6,7%,16µM*
COc1ccc(CCNCC(=O)Nc2ccc(OC(F)F)cc2)cc1,0%,?,-5%,10,-12%,-5%
Cc1ccc(C(=O)c2cn(CC(=O)Nc3ccc(C)cc3Cl)c3nc(C)ccc3c2=O)cc1,nt,nt,10µM*,nt,-1%,23µM*
CSc1nccc(-c2sc(SC)c(C#N)c2-c2ccccc2)n1,4%,155,-6%,2,-2%,?
COc1cc(Cl)c(C)cc1NC(=O)c1cc2ccc3cccnc3c2[nH]1,nt,nt,?,nt,3%,?
CC1=CCC(C(C)(C)O)CC1 (centres undefined),nt,nt,4%,nt,4%,-3%
O=C1C(=O)c2ccccc2C([O-])=C1[n+]1ccccc1,18µM*,21,-27%,-11,-2%,11%
C(=C1/CCCC2=C1Nc1ncnn1C2c1ccccc1)/c1ccccc1 (centres undefined),?,nt,nt,nt,-4%,nt
COc1c(Cl)cc(C(=O)Nc2cccc(-c3nc4ccccc4[nH]3)c2)cc1Cl,nt,nt,?,nt,-2%[12.3 µM],23µM*
COc1ccc(S(=O)(=O)NC(CC(C)C)C(=O)NC(C)c2cccs2)cc1 (centres undefined),3%,8,-20%,-15,0%,-6%
S=C(NCCc1ccccc1)Nc1cnc2ccccc2c1,?,33,-1%,20,0%,?
COc1ccccc1CN(C)C(=O)c1cccc(S(=O)(=O)N2CCN(Cc3ccccc3)CC2)c1,-2%,-54*,?,-6,0%,?
Cc1ccc(C(=O)c2cn(Cc3ccccc3C)c3nc(C)ccc3c2=O)cc1,nt,nt,21µM*,nt,5%,21µM*
Fc1ccc(C2CC(c3cccs3)=NN2c2ccccc2)cc1 (centres undefined),-4%,9,9%,4,nt,-4%
CN(CC(=O)Nc1ccc(Cl)c(C(F)(F)F)c1)C(=O)CNC(=O)C1CCCCC1,6%,10,?,-24,0%,16µM*
SMILES,ELG1 repair inh,IL-1B inflam inh,DT40 TDP1 CPT,Giardia kill,TDP1 inh,DT40 TDP1 no CPT
COc1cccc(-c2cc(C(F)(F)F)nc(-n3nc(C)c(Br)c3C)n2)c1,nt,nt,?,nt,2%,?
CCCn1nc(C(=O)OCC(=O)NC(C)c2ccccc2)c2ccccc2c1=O (centres undefined),13%,0,21%,-3,3%,-1%
CC(C)(C)c1ccc(OCCn2nc(C(=O)O)c3ccccc3c2=O)cc1,16%,5,16µM*,-10,nt,21µM*
Cc1cc(C(=O)CSc2cccc[n+]2[O-])c(C)n1-c1ccc(OC(F)F)cc1,?,9,21µM*,11,6%,?
Cc1ccccc1OCCNC(=S)Nc1ccccc1,-15%,-13,29µM*,1,0%,15µM*
CCOc1ccc(CCNC(=O)c2cnc(C)cn2)cc1OCC,2%,14,-20%,-12,2%,1%
O=C(NCCc1ccccn1)c1cccc(S(=O)(=O)N2CCc3ccccc32)c1,?,11,?,17,7%,?
Cc1cc(C(=O)CSc2nnnn2C)c(C)n1-c1ccc2c(c1)OCCO2,?,-1,?,5,9%,?
CCO[C@@H]1OC(C(=O)NCc2nc3ccccc3[nH]2)=C[C@H](c2coc3ccccc3c2=O)[C@H]1CCCO,nt,-5,-29%,11,nt,-12%
CCOC(=O)N/N=C\c1ccccc1OC/C=C/c1ccccc1,?,-11,?,43,4%,?
O=C(CCc1ccc(O)c(O)c1)N/N=C/c1ccc2c(c1)OCO2,5.8µM*,-8,?,30,1%,?
CCCCCCCNC1=CC(=O)CC(c2ccccc2)C1 (centres undefined),-6%,63,6.5µM*,-1,-4%,5.8µM*
CCOC(=O)[C@@H]1[C@H]2COc3cc(OC)ccc3[C@H]2N2C(=O)N(c3ccc(C(F)(F)F)cc3)C(=O)[C@]12C,23µM*,-17,15µM*,-22,1%,21µM*
O=C(CN1C(=O)NC2(CCCc3ccccc32)C1=O)c1ccc(Br)cc1 (centres undefined),1%,-8,?,-9,0%,13µM*
O=C(COC(=O)Cc1ccc(Br)cc1)NCc1cccs1,11%,-1,-5%,-18,-1%,-6%
CC1(Cc2ccc3c(c2)OCO3)C(=O)Nc2ccc(-c3cccc(C(F)(F)F)c3)cc21 (centres undefined),nt,?,23µM*,nt,nt,21µM*
CCOc1ccc(NC(=O)c2sc(-n3nc(C)c(Cc4ccc(Cl)cc4)c3C)nc2C)cc1,nt,nt,5%,nt,8%,-21%
Cc1ccccc1-c1cc(C(=O)NCc2ccc(OC(F)(F)F)cc2)n(CC2CC(c3cccnc3)=NO2)n1 (centres undefined),18µM*,-13,?,-11,1%,?
COc1cccc(-n2nnnc2SCC(=O)NC2CCCCC2)c1,10%,-4,0%,-8,nt,?
CCCN1CCN(C(=O)C2CCN(c3nnc(C)c4c(C)n(-c5ccc(C)cc5)nc34)CC2)CC1,-3%,?,?,-19,0%,?
O=C(c1ccc(NC(=S)Nc2ccc(Cl)c(Cl)c2)cc1)N1CCCC1,?,-99*,?,18,0%,?
CCCCCCCNC(=O)C1(CC2CC(c3cccc(Br)c3)=NO2)CCN(C(=O)CCCCCBr)CC1 (centres undefined),?,?,23µM*,9,2%,26µM*
